Test results from PubChem BioAssay.
The source made the active and inactive calls.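 How the source made its calls: active means inhibition at or above 50% relative to wild type and mutant plate controls; inactive means inhibition below 50%.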

test: inhibitors of Chlamydomonas gravitaxis, primary screen, whole organism, Chlamydomonas reinhardtii, WT vs cilia-less mutant, absorbance, 96-well (AID 463189); conditions: OD600 absorbance, 2 days, at 10 µM, hits give high values;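 further: 0% = wild type cc124 cells in DMSO and 100% = ciliumless bld1 mutant cells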

inhibition, inactive:
COc1ccc2c(c1)c(CC(=O)O)c(C)n2Cc1ccc(F)cc1 4.4%
O=C(O)/C=C/C(O)c1ccc(Cl)cc1 (stereo not given) -3.97%
COC(=O)c1c(C)[nH]c(C)c1C(=O)c1ccccc1Cc1ccccc1 0.163%
CN1CCC[C@H]1c1cccnc1 0.862%
Nc1ncn([C@@H]2O[C@H](CO)[C@@H](O)[C@H]2O)c(=O)n1 3.22%
Cn1c(=O)[nH]c2ncn(C)c2c1=O -7.51%
CC[C@@H]1Cc2cc(O)ccc2C2=C1c1ccc(O)cc1C[C@H]2CC 0.094%
CSC(=N)N 7.24%
C[C@@]1(C2CCCC2)Cc2cc(OCC(=O)O)c(Cl)c(Cl)c2C1=O 5.71%
COc1cccc(-c2cc(=O)c3ccccc3o2)c1N 0.351%
N=C1Sc2ccccc2C2=NCCCN12 9.36%
CC[C@@H](C)[C@H]1O[C@]2(CC[C@@H]1C)C[C@@H]1C[C@@H](C/C=C(\C)[C@@H](O[C@H]3C[C@H](OC)[C@@H](O[C@H]4C[C@H](OC)[C@@H](O)[C@H](C)O4)[C@H](C)O3)[C@@H](C)/C=C/C=C3\CO[C@@H]4[C@H](O)C(C)=C[C@@H](C(=O)O1)[C@]34O)O2 22.3%
COc1cc2c(CCNC(C)=O)c[nH]c2cc1O -0.037%
CCC1(O)CC2CN(CCc3c([nH]c4ccccc34)[C@@](C(=O)OC)(c3cc4c(cc3OC)N(C)C3[C@]45CCN4CC=C[C@@](CC)([C@@H](OC(C)=O)[C@]3(O)C(=O)OC)[C@H]45)C2)C1 (stereo not given in full) 4.61%
CC(C)COC(=O)OCN1C(=O)CN(CCN2CC(=O)N(COC(=O)OCC(C)C)C(=O)C2)CC1=O 5.88%
Cc1ccc(=O)n(-c2ccccc2)c1 4.35%
COc1ccc(-c2ccc(N)[n+](CCCC(=O)O)n2)cc1 7.29%
NNc1nncc2ccccc12 -2.73%
Nc1nc(OCc2ccccc2)c2[nH]cnc2n1 0.83%
CCCCS(=N)(=O)CC[C@H](N)C(=O)O (stereo not given in full) -0.592%
COc1cc([C@@H]2c3cc4c(cc3[C@H](O)C3COC(=O)[C@@H]32)OCO4)cc(OC)c1OC (stereo not given in full) 0.089%
c1ccc(C2CN3CCSC3=N2)cc1 (stereo not given) 45.3%
CC1C(=O)N(C)C(=O)c2nc[nH]c21 (stereo not given) 7.36%
N[C@@H]1CONC1=O 0.59%
CCc1cccc(N(C)C(N)=Nc2cccc3ccccc23)c1 -1.11%
O=C(O)Cc1ccc(O)c(O)c1 5.56%
CC1=C(/C=C/C(C)=C/C=C/C(C)=C\C(=O)O)C(C)(C)CCC1 -3.51%
CN1CCN(c2nc3cc(C(F)(F)F)ccc3n3cccc23)CC1 10.9%
CC(=O)NCCc1ccc(O)c(O)c1 5.98%
CCN(CC)C(=S)SSC(=S)N(CC)CC 12.2%
COc1ccccc1N1CCN(CCN(C(=O)c2ccc(I)cc2)c2ccccn2)CC1 -3.47%
NS(=O)(=O)c1cccc2c1c([N+](=O)[O-])cc1nc(O)c(O)nc12 0.793%
CC(C)NC[C@@H](O)COc1ccc(CC(N)=O)cc1 -8.19%
NCCNC(=O)c1ccc(Cl)cc1 5.46%
O=S(=O)(c1cccc2c(I)cccc12)N1CCCNCC1 -1.51%
N#C/C(=C\c1c[nH]c2ccccc12)C(=O)c1ccc(O)c(O)c1 4.95%
O=c1c(-c2ccc(O)cc2)coc2cc(O)ccc12 -7.57%
CN1C2CCC1CC(OC(c1ccccc1)c1ccccc1)C2 (stereo not given) 1.86%
CC(N)=O 0.285%
COc1cc(OC)c(/C=C2/C(=O)Nc3ccccc32)c(OC)c1 6.51%
